Experimental data as given in PubChem BioAssay (EPA / NIEHS).
Calls of active or inactive are those of the source. Rule for the calls: active = hit-call score of the fitted dose curve at least 0.9, where 1 is the maximum; inactive = score below 0.9.

Key:
[1] = ATG_CMV_CIS: Attagene CIS-FACTORIAL HepG2 Assay for human CMV (Internal Marker) (AID 2282928); conditions: HepG2 CMV promoter reporter, transcription factor profiling; actives raise or lower the signal;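 note: endpoint acts as a background internal control marker rather than a target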
How it was run: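 Readout: fluorescent reporter cDNA fragments separated by capillary electrophoresis after RT-PCR and HpaI cut. Cells: HepG2 carrying transfected cis-promoter reporter constructs, dosed 24 h. Endpoint serves as background internal-marker control, fit bidirectionally versus DMSO.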

[2] = ATG_DR4_LXR_CIS: Attagene CIS-FACTORIAL HepG2 Assay for human Liver X Receptor (LXR), DR4 submotif (AID 2282929); conditions: HepG2 Attagene DR4 cis-reporter, mRNA transcription; actives raise or lower the signal
How it was run: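 Cells were transfected with multiple reporter transcription units, exposed to chemicals for 24 hours, then lysed for RNA. Reporter mRNA induction was measured by RT-PCR with capillary electrophoresis detection and fitted in both directions relative to DMSO.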

[3] = target: Aryl hydrocarbon receptor (Homo sapiens) (UniProt P35869); assay: ATG_Ahr_CIS: Attagene CIS-FACTORIAL HepG2 Assay for human Aryl Hydrocarbon Receptor (Ahr) (AID 2282930); conditions: HepG2 AhR cis-factorial reporter transcription; actives raise or lower the signal
Chain of Aryl hydrocarbon receptor (Homo sapiens) (P35869 whole entry, looked up): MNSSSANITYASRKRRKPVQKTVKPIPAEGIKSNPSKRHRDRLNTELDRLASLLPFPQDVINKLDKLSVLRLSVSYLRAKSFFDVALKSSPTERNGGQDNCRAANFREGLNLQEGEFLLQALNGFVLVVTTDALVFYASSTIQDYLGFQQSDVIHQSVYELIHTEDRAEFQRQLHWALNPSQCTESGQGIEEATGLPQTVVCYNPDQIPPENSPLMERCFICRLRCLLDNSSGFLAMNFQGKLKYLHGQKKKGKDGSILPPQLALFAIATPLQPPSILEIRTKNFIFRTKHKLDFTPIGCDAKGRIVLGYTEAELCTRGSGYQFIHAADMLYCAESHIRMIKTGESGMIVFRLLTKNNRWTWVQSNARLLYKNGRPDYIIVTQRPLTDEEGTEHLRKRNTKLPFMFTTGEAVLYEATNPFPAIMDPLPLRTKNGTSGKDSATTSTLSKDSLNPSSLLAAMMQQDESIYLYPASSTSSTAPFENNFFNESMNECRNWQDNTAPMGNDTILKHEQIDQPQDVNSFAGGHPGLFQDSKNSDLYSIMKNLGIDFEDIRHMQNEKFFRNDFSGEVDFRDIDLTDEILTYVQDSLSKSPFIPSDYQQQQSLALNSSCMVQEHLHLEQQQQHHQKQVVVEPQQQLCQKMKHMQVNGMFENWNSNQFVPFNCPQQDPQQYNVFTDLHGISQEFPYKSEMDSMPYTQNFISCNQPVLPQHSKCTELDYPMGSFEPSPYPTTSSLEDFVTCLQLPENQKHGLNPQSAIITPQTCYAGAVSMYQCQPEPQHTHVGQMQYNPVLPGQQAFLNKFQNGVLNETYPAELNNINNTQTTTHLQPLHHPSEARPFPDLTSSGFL
How it was run: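 HepG2, transient MRTU (cis) transfection, 24 h exposure. RNA → cDNA → PCR → 6-FAM primer extension → HpaI 2 h 37 C → CE. Fit: bidirectional, DMSO baseline.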

[4] = ATG_AP_1_CIS: Attagene CIS-FACTORIAL HepG2 Assay for human Activator Protein 1 (AP-1) (AID 2282931); conditions: HepG2 Attagene cis-factorial AP-1 reporter mRNA; actives raise or lower the signal
How it was run: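 Endogenous transcription-factor activity in human HepG2 liver cells is read through a cis-promoter reporter transcript, sampled 24 h after dosing. Detection uses RT-PCR with capillary electrophoresis; values come from bidirectional fitting relative to DMSO.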

[5] = ATG_AP_2_CIS: Attagene CIS-FACTORIAL HepG2 Assay for human Activator Protein 2 (AP-2) (AID 2282932); conditions: HepG2 AP-2 cis-reporter, Attagene transcription factor profiling; actives raise or lower the signal
How it was run: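 Endogenous transcription factor activity is reported through transfected multiplex reporter constructs in HepG2, after 24 h of compound exposure. Transcripts were quantified by RT-PCR and capillary electrophoresis of fluorescent fragments. Bidirectional fit against DMSO.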

[6] = ATG_BRE_CIS: Attagene CIS-FACTORIAL HepG2 Assay for human Bone Morphogenetic Protein (BMP) Response Element (BRE) (AID 2282933); conditions: HepG2 BMP response element reporter, Attagene transcription factor profiling; actives raise or lower the signal
How it was run: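 Fluorescence-labelled reporter cDNA fragments, separated by capillary electrophoresis, gave the signal for this component of a 52-readout multiplex. HepG2 cells were transfected, exposed to chemicals for 24 h, and compared with DMSO using bidirectional fitting.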

[7] = target: Retinoic acid receptor alpha (Homo sapiens) (UniProt P10276); assay: ATG_DR5_RAR_CIS: Attagene CIS-FACTORIAL HepG2 Assay for human Retinoic Acid Receptor Alpha (RARE), DR5 submotif (AID 2282934); conditions: HepG2 Attagene cis-factorial RARE DR5 reporter, mRNA; actives raise or lower the signal
Chain of Retinoic acid receptor alpha (Homo sapiens) (P10276 whole entry, looked up): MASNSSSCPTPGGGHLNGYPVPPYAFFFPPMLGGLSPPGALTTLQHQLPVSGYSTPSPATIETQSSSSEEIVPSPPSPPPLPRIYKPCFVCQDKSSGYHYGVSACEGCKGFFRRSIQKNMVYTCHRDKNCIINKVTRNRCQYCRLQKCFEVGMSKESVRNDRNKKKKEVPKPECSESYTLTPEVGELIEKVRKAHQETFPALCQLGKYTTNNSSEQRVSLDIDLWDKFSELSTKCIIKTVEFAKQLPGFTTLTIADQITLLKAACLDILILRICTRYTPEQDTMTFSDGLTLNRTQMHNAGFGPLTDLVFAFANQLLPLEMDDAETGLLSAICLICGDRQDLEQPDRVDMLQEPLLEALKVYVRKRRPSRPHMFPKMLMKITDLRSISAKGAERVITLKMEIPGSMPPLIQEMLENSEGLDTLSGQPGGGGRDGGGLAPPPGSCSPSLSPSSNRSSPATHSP
How it was run: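 HepG2, transient cis-reporter transfection, 24 h exposure. mRNA readout: RT-PCR, FAM label, HpaI cut, capillary electrophoresis. DMSO baseline, gain/loss fitting.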

[8] = target: Transcription factor E2F1 (Homo sapiens) (UniProt Q01094); assay: ATG_E2F_CIS: Attagene CIS-FACTORIAL HepG2 Assay for human E2F Transcription Factor 1 (AID 2282935); conditions: HepG2 Attagene cis-reporter, E2F reporter RNA transcripts; actives raise or lower the signal
Chain of Transcription factor E2F1 (Homo sapiens) (Q01094 whole entry, looked up): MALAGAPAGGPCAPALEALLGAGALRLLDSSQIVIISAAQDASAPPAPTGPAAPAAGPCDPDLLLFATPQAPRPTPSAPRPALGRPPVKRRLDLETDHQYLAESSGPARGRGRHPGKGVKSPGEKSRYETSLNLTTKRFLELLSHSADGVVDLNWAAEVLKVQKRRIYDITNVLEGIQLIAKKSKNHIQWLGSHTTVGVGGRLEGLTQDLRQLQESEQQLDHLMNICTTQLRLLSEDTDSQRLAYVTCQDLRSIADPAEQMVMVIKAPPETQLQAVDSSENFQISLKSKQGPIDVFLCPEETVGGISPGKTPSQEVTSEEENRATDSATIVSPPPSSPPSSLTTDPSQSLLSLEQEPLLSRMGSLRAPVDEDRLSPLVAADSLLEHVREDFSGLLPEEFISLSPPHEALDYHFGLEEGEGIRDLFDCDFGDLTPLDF
How it was run: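 Gain or loss of reporter transcript, fitted against DMSO, reflects E2F1-driven transcription. Transiently transfected HepG2 dosed 24 h before RNA isolation. Quantified by fluorescent RT-PCR products separated by capillary electrophoresis.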

[9] = ATG_E_Box_CIS: Attagene CIS-FACTORIAL HepG2 Assay for human Enhancer Box (E-box) (AID 2282936); conditions: HepG2 E-box cis-reporter transcription, actives raise or lower the signal
How it was run: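 E-box-driven reporter transcripts measured in transiently transfected HepG2 after 24 h exposure: RNA reverse-transcribed, PCR-amplified, fluorescently labelled, digested and resolved by capillary electrophoresis. Gain or loss relative to DMSO.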

[10] = ATG_M_61_CIS: Attagene CIS-FACTORIAL HepG2 Assay for M61 Transcription Factor (Internal Marker) (AID 2282937); conditions: HepG2 Attagene CIS-FACTORIAL M61 internal marker reporter; actives raise or lower the signal
How it was run: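 Cells were transfected with reporter units under cis-regulatory promoters, treated with chemicals for 24 h, then lysed for RNA. Reporter transcripts were quantified by RT-PCR and capillary electrophoresis, and activity was fitted bidirectionally against DMSO.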

[11] = ATG_EGR_CIS: Attagene CIS-FACTORIAL HepG2 Assay for human Early Growth Response 1 (EGR1) (AID 2282938); conditions: HepG2 Attagene CIS-FACTORIAL EGR reporter mRNA; actives raise or lower the signal
How it was run: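 Endogenous TF activity in HepG2 liver cells was gauged through cis-promoter reporter constructs transiently transfected. After 24 h dosing, reporter mRNA was quantified by RT-PCR and capillary electrophoresis, and curves fitted in both directions versus DMSO.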

[12] = ATG_M_19_CIS: Attagene CIS-FACTORIAL HepG2 Assay for M19 Transcription Factor (Internal Marker) (AID 2282939); conditions: HepG2 Attagene CIS-FACTORIAL M19 internal marker reporter; actives raise or lower the signal
How it was run: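 HepG2, MRTU transient transfection, 24 h dosing. Total RNA → RT-PCR → 6-FAM primer extension → HpaI digest → CE fluorescence. Bidirectional curve fit, DMSO negative control.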

[13] = ATG_Ets_CIS: Attagene CIS-FACTORIAL HepG2 Assay for human Erythroblast Transformation Specific (ETS) (AID 2282941); conditions: HepG2 ETS cis-reporter transcription, actives raise or lower the signal
How it was run: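 RT-PCR/capillary electrophoresis fluorescence read-out of reporter mRNA; HepG2 transient multi-reporter transfection; 24 h compound exposure; gain or loss of signal fitted bidirectionally relative to DMSO.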

[14] = target: Hepatocyte nuclear factor 3-beta (Homo sapiens) (UniProt Q9Y261); assay: ATG_FoxA2_CIS: Attagene CIS-FACTORIAL HepG2 Assay for human Forkhead box A2 (FOXA2) (AID 2282942); conditions: HepG2 cis-reporter transcription factor activity, 24 h; actives raise or lower the signal
Chain of Hepatocyte nuclear factor 3-beta (Homo sapiens) (Q9Y261 whole entry, looked up): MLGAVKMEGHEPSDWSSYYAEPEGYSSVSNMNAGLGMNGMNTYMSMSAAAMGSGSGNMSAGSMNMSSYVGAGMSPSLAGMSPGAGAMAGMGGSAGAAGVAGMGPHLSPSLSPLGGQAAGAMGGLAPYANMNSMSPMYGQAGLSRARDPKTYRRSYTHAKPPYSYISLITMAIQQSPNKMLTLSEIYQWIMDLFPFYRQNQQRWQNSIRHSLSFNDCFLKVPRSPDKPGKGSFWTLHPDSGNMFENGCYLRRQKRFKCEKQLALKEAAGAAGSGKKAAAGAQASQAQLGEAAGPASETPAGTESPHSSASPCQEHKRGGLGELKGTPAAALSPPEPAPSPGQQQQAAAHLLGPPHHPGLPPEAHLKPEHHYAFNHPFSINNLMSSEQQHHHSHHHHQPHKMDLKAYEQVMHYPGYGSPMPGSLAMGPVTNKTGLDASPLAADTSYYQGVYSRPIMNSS
How it was run: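 Endogenous transcription factor activity was read in HepG2 cells carrying transiently transfected cis-promoter reporter units. After 24 h dosing, reporter mRNA was quantified by RT-PCR and capillary electrophoresis, and values fitted bidirectionally versus DMSO.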

[15] = ATG_GATA_CIS: Attagene CIS-FACTORIAL HepG2 Assay for human GATA Binding Protein (AID 2282944); conditions: HepG2 GATA cis-element reporter, Attagene multiplex mRNA; actives raise or lower the signal
How it was run: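 Cells: HepG2, transiently transfected with cis-regulated reporter transcription units. Exposure: 24 h. Detection: RT-PCR plus capillary electrophoresis of FAM-labeled fragments. Analysis: bidirectional, DMSO as baseline.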

[16] = ATG_GLI_CIS: Attagene CIS-FACTORIAL HepG2 Assay for human Zinc Finger Protein GLI1 (AID 2282945); conditions: HepG2, Attagene cis-factorial reporter mRNA, GLI element; actives raise or lower the signal
How it was run: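 Bidirectional curve fits relative to DMSO, using reporter mRNA levels from RT-PCR plus capillary electrophoresis. Cells were HepG2 transiently carrying cis-regulated reporter constructs, harvested 24 h after dosing.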

[17] = ATG_GRE_CIS: Attagene CIS-FACTORIAL HepG2 Assay for human Glucocorticoid Response Elements (GRE) (AID 2282947); conditions: HepG2 GRE cis-reporter, Attagene multiplex mRNA; actives raise or lower the signal
How it was run: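 Reporter transcripts read by RT-PCR with capillary electrophoresis fluorescence after a 24 h chemical exposure of HepG2 cells transiently transfected with multiple cis-element reporter units. Gain or loss fitted against DMSO.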

[18] = ATG_ERE_CIS: Attagene CIS-FACTORIAL HepG2 Assay for Estrogen Response Element (ERE) (AID 2282940); conditions: HepG2 ERE cis-reporter, Attagene RNA transcript; actives raise or lower the signal
How it was run: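 After a 24 h chemical treatment, RNA from reporter-transfected HepG2 cells is reverse-transcribed, PCR-amplified and fluorescently labelled. Fragments separated by capillary electrophoresis give reporter signal; DMSO serves as negative control.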

[19] = ATG_FoxO_CIS: Attagene CIS-FACTORIAL HepG2 Assay for human Forkhead box O (FoxO) (AID 2282943); conditions: HepG2 Attagene cis-reporter, FoxO element, mRNA; actives raise or lower the signal
How it was run: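 Human hepatoma HepG2 cells carry transiently introduced reporter transcription units controlled by cis promoter elements. Chemical treatment lasted 24 h, and mRNA signal was compared with DMSO.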

Measured: outcome

C#C[C@]1(O)CC[C@H]2[C@@H]3CCC4=CC(=O)CC[C@]4(C)[C@H]3CC[C@@]21C
not listed: [18] | [19]
inactive: all other assays above

C=C(C)C(=O)OCC(CC)CCCC (stereo not drawn)
not listed: [11]
inactive: all other assays above

C=CCCl
not listed: [11]
inactive: all other assays above

Clc1cccc(Cl)c1
not listed: [11] | [17] | [18] | [19]
inactive: all other assays above
